Experimental data from PubChem BioAssay (EPA / NIEHS).
Active and inactive are the calls of the source. Rule for the calls: active = hit-call score of the fitted dose curve at least 0.9, where 1 is the maximum; inactive = score below 0.9.

Experiments:
[1] = ATG_CRE_CIS: Attagene CIS-FACTORIAL HepG2 Assay for human cAMP Responsive Element (CRE) binding protein 3 (AID 2282926); settings: HepG2 CRE cis-reporter, Attagene multiplexed mRNA; actives raise or lower the signal
Procedure, shortened: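 Readout: fluorescently labelled reporter transcripts resolved by capillary electrophoresis after RT-PCR, taken 24 h post-dosing in transfected HepG2. Endogenous transcription factor activity drives each cis-element reporter; gain or loss of signal fitted relative to DMSO control.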

[2] = target: CCAAT/enhancer-binding protein beta (Homo sapiens) (UniProt P17676); assay: ATG_C_EBP_CIS: Attagene CIS-FACTORIAL HepG2 Assay for human CCAAT/Enhancer Binding Protein (C/EBP) beta (AID 2282927); settings: HepG2 Attagene cis-factorial transcription factor reporter; actives raise or lower the signal
Chain of CCAAT/enhancer-binding protein beta (Homo sapiens) (P17676 whole entry, looked up): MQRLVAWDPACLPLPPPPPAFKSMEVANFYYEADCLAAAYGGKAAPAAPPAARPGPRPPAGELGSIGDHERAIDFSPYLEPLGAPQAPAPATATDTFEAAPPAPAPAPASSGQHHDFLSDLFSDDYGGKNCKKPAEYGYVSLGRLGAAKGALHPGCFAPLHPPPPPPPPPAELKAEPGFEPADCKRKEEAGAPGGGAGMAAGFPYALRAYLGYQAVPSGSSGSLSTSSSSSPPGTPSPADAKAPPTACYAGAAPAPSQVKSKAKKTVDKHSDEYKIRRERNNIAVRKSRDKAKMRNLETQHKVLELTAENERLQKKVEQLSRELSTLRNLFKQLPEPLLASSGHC
Procedure, shortened: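 HepG2, transient MRTU transfection, 24 h treatment. RT-PCR plus CE fluorescence; DMSO negative control, bidirectional fit.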

[3] = ATG_CMV_CIS: Attagene CIS-FACTORIAL HepG2 Assay for human CMV (Internal Marker) (AID 2282928); settings: HepG2 CMV promoter reporter, transcription factor profiling; actives raise or lower the signal;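 note: endpoint acts as a background internal control marker rather than a target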
Procedure, shortened: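 Reporter transcripts from transfected HepG2 cells are isolated after 24 h of chemical dosing, reverse-transcribed and amplified. Fragments labeled with 6-FAM are cut with HpaI and quantified by capillary electrophoresis; DMSO defines baseline.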

[4] = target: Aryl hydrocarbon receptor (Homo sapiens) (UniProt P35869); assay: ATG_Ahr_CIS: Attagene CIS-FACTORIAL HepG2 Assay for human Aryl Hydrocarbon Receptor (Ahr) (AID 2282930); settings: HepG2 AhR cis-factorial reporter transcription; actives raise or lower the signal
Chain of Aryl hydrocarbon receptor (Homo sapiens) (P35869 whole entry, looked up): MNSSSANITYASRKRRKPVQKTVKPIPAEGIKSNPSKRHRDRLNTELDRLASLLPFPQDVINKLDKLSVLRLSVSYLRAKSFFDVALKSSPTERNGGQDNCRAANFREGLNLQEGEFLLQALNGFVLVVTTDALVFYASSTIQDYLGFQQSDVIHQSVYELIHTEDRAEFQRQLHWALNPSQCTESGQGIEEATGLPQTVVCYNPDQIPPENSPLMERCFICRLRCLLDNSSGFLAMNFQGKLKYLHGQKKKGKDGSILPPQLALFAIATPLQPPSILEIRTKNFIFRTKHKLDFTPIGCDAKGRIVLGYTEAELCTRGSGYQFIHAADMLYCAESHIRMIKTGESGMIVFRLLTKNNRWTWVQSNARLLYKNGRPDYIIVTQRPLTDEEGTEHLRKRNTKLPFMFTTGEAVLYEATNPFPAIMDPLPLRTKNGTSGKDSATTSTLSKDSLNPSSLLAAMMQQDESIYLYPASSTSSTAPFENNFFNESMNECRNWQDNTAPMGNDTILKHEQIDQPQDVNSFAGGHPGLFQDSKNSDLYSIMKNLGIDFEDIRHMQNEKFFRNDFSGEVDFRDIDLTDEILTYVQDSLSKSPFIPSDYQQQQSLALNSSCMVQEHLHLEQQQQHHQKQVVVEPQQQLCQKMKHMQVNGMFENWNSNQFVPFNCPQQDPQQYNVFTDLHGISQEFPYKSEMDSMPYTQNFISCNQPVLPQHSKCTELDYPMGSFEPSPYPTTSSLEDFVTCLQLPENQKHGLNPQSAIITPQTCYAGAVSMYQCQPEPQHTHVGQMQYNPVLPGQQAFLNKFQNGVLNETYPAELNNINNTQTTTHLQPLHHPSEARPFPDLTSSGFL
Procedure, shortened: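 Endogenous factor activity is tracked through cis-promoter reporter units transfected into HepG2 cells. Transcript levels at 24 h are read by fluorescent RT-PCR and capillary electrophoresis, with activity in either direction scored relative to DMSO.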

[5] = ATG_AP_1_CIS: Attagene CIS-FACTORIAL HepG2 Assay for human Activator Protein 1 (AP-1) (AID 2282931); settings: HepG2 Attagene cis-factorial AP-1 reporter mRNA; actives raise or lower the signal
Procedure, shortened: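 We transfected HepG2 cells transiently with a set of cis-regulated reporter transcription units, dosed them for 24 h, and quantified reporter mRNA via RT-PCR and capillary electrophoresis, scoring gain or loss of signal relative to DMSO.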

[6] = ATG_AP_2_CIS: Attagene CIS-FACTORIAL HepG2 Assay for human Activator Protein 2 (AP-2) (AID 2282932); settings: HepG2 AP-2 cis-reporter, Attagene transcription factor profiling; actives raise or lower the signal
Procedure, shortened: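 Liver-derived HepG2 line, cis-reporter system measuring endogenous factors; 24 h dosing; reporter mRNA detected by fluorescent RT-PCR and capillary electrophoresis.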

[7] = ATG_BRE_CIS: Attagene CIS-FACTORIAL HepG2 Assay for human Bone Morphogenetic Protein (BMP) Response Element (BRE) (AID 2282933); settings: HepG2 BMP response element reporter, Attagene transcription factor profiling; actives raise or lower the signal
Procedure, shortened: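 Read-out: reporter mRNA induction quantified by RT-PCR and capillary electrophoresis after 24 h chemical exposure of transfected HepG2 cells. Endogenous factor activity on the BMP response element; gain or loss fitted against DMSO baseline.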

[8] = target: Transcription factor E2F1 (Homo sapiens) (UniProt Q01094); assay: ATG_E2F_CIS: Attagene CIS-FACTORIAL HepG2 Assay for human E2F Transcription Factor 1 (AID 2282935); settings: HepG2 Attagene cis-reporter, E2F reporter RNA transcripts; actives raise or lower the signal
Chain of Transcription factor E2F1 (Homo sapiens) (Q01094 whole entry, looked up): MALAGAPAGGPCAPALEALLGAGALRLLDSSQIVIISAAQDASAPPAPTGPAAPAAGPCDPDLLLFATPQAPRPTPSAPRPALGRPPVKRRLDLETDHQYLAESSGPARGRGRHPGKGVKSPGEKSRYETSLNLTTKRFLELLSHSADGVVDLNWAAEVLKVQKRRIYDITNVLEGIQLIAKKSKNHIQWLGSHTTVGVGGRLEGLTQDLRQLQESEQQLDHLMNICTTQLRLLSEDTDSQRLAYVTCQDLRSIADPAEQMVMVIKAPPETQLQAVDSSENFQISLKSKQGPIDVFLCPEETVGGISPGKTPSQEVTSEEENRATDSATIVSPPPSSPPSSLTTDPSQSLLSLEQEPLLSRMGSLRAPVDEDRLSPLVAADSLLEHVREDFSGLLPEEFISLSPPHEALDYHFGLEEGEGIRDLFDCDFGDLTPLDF
Procedure, shortened: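 Liver-derived HepG2 cells expressing transfected promoter-driven reporter units received test chemical for 24 hours. Signal gains or losses were fitted bidirectionally against DMSO.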

[9] = ATG_E_Box_CIS: Attagene CIS-FACTORIAL HepG2 Assay for human Enhancer Box (E-box) (AID 2282936); settings: HepG2 E-box cis-reporter transcription, actives raise or lower the signal
Procedure, shortened: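 In this cell-based setup, HepG2 cells bearing transfected promoter-driven reporter units were exposed to chemicals for 24 h; reporter transcripts were amplified, 6-FAM-labelled, cut with HpaI and sized by capillary electrophoresis.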

[10] = ATG_M_61_CIS: Attagene CIS-FACTORIAL HepG2 Assay for M61 Transcription Factor (Internal Marker) (AID 2282937); settings: HepG2 Attagene CIS-FACTORIAL M61 internal marker reporter; actives raise or lower the signal
Procedure, shortened: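 Multiplexed reporter mRNA assay, HepG2 human hepatoma cells, 24 h treatment. Signal: FAM-labelled, HpaI-digested RT-PCR fragments by CE. Fit: bidirectional, baseline DMSO.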

[11] = ATG_EGR_CIS: Attagene CIS-FACTORIAL HepG2 Assay for human Early Growth Response 1 (EGR1) (AID 2282938); settings: HepG2 Attagene CIS-FACTORIAL EGR reporter mRNA; actives raise or lower the signal
Procedure, shortened: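 Multiplexed cis-reporter system in human hepatoma HepG2 cells, transiently transfected. Cells are dosed for 24 h; reporter transcripts are amplified, fluorescently tagged and sized by capillary electrophoresis, with DMSO as negative control.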

[12] = ATG_M_19_CIS: Attagene CIS-FACTORIAL HepG2 Assay for M19 Transcription Factor (Internal Marker) (AID 2282939); settings: HepG2 Attagene CIS-FACTORIAL M19 internal marker reporter; actives raise or lower the signal
Procedure, shortened: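 Readout: fluorescent reporter-transcript fragments by capillary electrophoresis after RT-PCR. Human HepG2 liver cells carried transfected MRTU constructs reporting endogenous transcription-factor activity; exposure 24 h. Gain or loss of signal fitted relative to DMSO.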

[13] = target: Hepatocyte nuclear factor 3-beta (Homo sapiens) (UniProt Q9Y261); assay: ATG_FoxA2_CIS: Attagene CIS-FACTORIAL HepG2 Assay for human Forkhead box A2 (FOXA2) (AID 2282942); settings: HepG2 cis-reporter transcription factor activity, 24 h; actives raise or lower the signal
Chain of Hepatocyte nuclear factor 3-beta (Homo sapiens) (Q9Y261 whole entry, looked up): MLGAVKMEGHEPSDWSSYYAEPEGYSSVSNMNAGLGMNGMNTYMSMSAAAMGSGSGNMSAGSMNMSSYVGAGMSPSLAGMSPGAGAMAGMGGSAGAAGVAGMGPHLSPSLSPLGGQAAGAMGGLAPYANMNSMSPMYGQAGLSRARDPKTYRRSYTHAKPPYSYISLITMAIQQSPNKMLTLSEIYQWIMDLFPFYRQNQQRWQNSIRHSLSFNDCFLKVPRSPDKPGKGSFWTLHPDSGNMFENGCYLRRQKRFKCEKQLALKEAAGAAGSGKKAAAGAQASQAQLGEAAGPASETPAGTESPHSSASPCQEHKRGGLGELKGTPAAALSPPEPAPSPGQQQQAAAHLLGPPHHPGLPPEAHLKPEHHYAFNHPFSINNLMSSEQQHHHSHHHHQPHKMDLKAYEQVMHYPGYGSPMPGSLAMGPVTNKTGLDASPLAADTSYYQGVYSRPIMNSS
Procedure, shortened: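 Multiplexed cis-element reporter assay in transiently transfected HepG2. Twenty-four hours post-dosing, RNA was reverse-transcribed, amplified, FAM-labelled, HpaI-digested and separated by CE. Activity gain or loss relative to DMSO.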

[14] = ATG_GATA_CIS: Attagene CIS-FACTORIAL HepG2 Assay for human GATA Binding Protein (AID 2282944); settings: HepG2 GATA cis-element reporter, Attagene multiplex mRNA; actives raise or lower the signal
Procedure, shortened: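 Read-out: fluorescent reporter mRNA fragments resolved by capillary electrophoresis after RT-PCR. Human liver HepG2 cells carried transiently transfected cis-regulated reporter constructs; chemicals incubated 24 h; gain or loss of signal fitted relative to DMSO.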

[15] = ATG_GLI_CIS: Attagene CIS-FACTORIAL HepG2 Assay for human Zinc Finger Protein GLI1 (AID 2282945); settings: HepG2, Attagene cis-factorial reporter mRNA, GLI element; actives raise or lower the signal
Procedure, shortened: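 Transiently transfected HepG2 cells report endogenous transcription factor activity via cis-element-driven reporter units. After 24 h compound exposure, reporter mRNA was measured by RT-PCR with capillary electrophoresis; bidirectional fitting against DMSO baseline.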

[16] = ATG_Ets_CIS: Attagene CIS-FACTORIAL HepG2 Assay for human Erythroblast Transformation Specific (ETS) (AID 2282941); settings: HepG2 ETS cis-reporter transcription, actives raise or lower the signal
Procedure, shortened: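 Bidirectional fit versus DMSO of reporter mRNA signal, detected by RT-PCR and capillary electrophoresis in HepG2 cells transiently transfected with cis-element reporters and dosed 24 h.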

[17] = ATG_FoxO_CIS: Attagene CIS-FACTORIAL HepG2 Assay for human Forkhead box O (FoxO) (AID 2282943); settings: HepG2 Attagene cis-reporter, FoxO element, mRNA; actives raise or lower the signal
Procedure, shortened: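 Transfected HepG2 reporter cells exposed to test chemical for 24 h; reporter RNA measured by reverse transcription, PCR and fluorescent capillary electrophoresis; curves fitted for increases and decreases against DMSO.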

[18] = ATG_ERE_CIS: Attagene CIS-FACTORIAL HepG2 Assay for Estrogen Response Element (ERE) (AID 2282940); settings: HepG2 ERE cis-reporter, Attagene RNA transcript; actives raise or lower the signal
Procedure, shortened: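 Readout: reporter mRNA induction by RT-PCR, FAM-labelled primer extension, HpaI digestion and capillary electrophoresis, 24 h after dosing transfected HepG2 cells. Endogenous transcription factors act on cis-element-regulated reporters. Gain or loss fitted against DMSO.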

Measured: AC50

CC(C=O)Cc1ccc(C(C)C)cc1 (configuration not stated)
not listed: [16] | [17] | [18]
inactive: all other assays above

CC(C)C1CCC(O)CC1 (configuration not stated)
not listed: [18]
inactive: all other assays above

CC1CCC(C(C)(C)O)CC1 (configuration not stated)
not listed: [18]
inactive: all other assays above

C[C@]12CC[C@H]3[C@@H](CCC4=CC(=O)CC[C@@]43C)[C@@H]1CC[C@@H]2C(=O)CO
active: [7] 100 µM | [11] 55.9 µM | [18] 0.635 µM
not listed: [16]
inactive: all other assays above

CC(=O)OCCC(C)CC(C)(C)C (configuration not stated)
inactive: all assays above

CC(C)(N)CO
inactive: all assays above

CC(=O)OCC=Cc1ccccc1
not listed: [18]
inactive: all other assays above

CCCc1c(OCCCOc2ccc(OCC(=O)O)cc2)ccc(C(C)=O)c1O
active: [3] 64.1 µM | [7] 137 µM | [11] 31.8 µM | [18] 0.365 µM
inactive: all other assays above
